Holding throughout (set-up): scale not given: direction of the effect not stated beside the values
Assay [1] has as its target Protein translocase subunit SecA (Escherichia coli (strain K12)) (UniProt P10408). In words: Assay to Identify E. coli SecA ATPase Inhibitors. The assay is classed as functional. Particulars: 30 µM.
Assay [2] deals with T1, Ubiquitin-activating enzyme e1, putative (Leishmania donovani (strain BPK282A1)) (UniProt E9BSI1).
T1 sequence (whole entry): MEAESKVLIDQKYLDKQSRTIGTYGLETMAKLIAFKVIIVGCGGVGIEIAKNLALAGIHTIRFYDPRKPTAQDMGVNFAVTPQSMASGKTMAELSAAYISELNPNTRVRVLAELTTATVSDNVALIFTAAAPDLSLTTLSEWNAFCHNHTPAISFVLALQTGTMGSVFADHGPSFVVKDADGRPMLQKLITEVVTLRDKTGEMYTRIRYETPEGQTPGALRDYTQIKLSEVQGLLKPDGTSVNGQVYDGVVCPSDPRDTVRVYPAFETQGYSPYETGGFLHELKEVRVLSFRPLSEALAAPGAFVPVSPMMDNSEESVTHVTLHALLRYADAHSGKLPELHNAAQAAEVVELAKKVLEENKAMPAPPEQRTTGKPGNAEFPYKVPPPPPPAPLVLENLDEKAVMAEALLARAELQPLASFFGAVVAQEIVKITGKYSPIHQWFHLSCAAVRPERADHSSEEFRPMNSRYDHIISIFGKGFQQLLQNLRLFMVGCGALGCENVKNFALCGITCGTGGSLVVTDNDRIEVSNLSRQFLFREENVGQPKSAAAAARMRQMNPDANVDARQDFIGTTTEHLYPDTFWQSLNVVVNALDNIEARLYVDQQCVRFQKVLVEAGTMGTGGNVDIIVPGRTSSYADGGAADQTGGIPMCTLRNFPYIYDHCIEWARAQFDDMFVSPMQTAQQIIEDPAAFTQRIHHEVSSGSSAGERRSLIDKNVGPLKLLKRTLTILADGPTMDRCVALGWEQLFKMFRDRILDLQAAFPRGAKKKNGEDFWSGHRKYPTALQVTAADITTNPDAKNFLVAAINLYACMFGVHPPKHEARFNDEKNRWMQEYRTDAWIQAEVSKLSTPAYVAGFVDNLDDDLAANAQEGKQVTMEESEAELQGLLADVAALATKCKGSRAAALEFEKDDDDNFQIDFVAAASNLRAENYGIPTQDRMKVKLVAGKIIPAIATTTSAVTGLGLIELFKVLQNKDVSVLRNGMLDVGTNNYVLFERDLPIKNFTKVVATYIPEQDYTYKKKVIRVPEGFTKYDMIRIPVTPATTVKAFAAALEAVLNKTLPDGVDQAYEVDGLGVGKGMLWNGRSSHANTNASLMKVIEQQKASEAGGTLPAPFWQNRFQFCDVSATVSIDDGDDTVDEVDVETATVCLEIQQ
Briefly: Leishmania donovani Ubiquitin Activating Enzyme (LdE1). The assay is classed as functional. As to conditions: 30 µM.

For assay [3], the target named is AMP-activated protein kinase, AMPK (Homo sapiens) (UniProt P54646+O43741+P54619+Q9UGJ0+Q9Y478+Q13131+Q9UGI9). Briefly: AMP-dependent Kinase enzyme assay. An in vitro enzyme assay that detects ADP turnover that is directly proportional to AMPK activity. This uses naive AMPK that is activated during the assay with MK-8722. Format: functional. As to conditions: 30 µM.

Assay [4] deals with Sialic acid-binding Ig-like lectin 9 (Homo sapiens) (UniProt Q9Y336). In words: Hs-Siglec9 ALPHAscreen SOP 20170721. Particulars: 10 µM. In general terms: Bead proximity is the source of the signal in Alpha formats.
Chain of Sialic acid-binding Ig-like lectin 9 (Homo sapiens) (Q9Y336 whole entry): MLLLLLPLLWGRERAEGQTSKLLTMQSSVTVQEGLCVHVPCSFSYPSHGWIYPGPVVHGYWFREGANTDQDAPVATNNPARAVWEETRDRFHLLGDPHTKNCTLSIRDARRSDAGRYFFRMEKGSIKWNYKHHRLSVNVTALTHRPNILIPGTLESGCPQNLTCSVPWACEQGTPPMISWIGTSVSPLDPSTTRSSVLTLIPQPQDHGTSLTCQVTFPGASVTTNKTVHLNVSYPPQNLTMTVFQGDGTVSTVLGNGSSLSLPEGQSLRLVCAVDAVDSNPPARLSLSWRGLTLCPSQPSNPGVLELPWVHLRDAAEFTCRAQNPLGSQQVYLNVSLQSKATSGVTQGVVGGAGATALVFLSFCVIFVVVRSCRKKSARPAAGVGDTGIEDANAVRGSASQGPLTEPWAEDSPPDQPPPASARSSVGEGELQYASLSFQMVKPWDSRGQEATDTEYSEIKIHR
In another assay the test system is Trypanosoma cruzi. Briefly: Trypanosoma cruzi phosphomannomutase and mannose-1-phosphate guanylyltransferase assay. Format: functional. Particulars: 10 µM.
For assay [5], the target named is T2, Arginase-2, mitochondrial (Homo sapiens) (UniProt P78540).
T2 sequence (whole entry): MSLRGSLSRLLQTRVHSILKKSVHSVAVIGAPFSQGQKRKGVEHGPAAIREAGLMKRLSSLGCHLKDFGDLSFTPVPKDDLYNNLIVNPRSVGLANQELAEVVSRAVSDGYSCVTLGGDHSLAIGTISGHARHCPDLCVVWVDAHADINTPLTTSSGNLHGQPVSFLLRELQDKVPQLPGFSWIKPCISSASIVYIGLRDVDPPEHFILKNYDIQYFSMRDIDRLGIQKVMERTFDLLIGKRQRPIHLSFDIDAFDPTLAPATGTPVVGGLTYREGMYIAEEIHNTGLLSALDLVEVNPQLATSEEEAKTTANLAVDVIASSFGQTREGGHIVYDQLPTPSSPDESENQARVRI
Briefly: in vitro enzyme assay to detect the production of urea directly proportional to the activity of Arginase II. Note: in the data most compounds retested in dose-response had high values. The assay is classed as functional. Particulars: 33.3 µM.

Assay [6] concerns the target T3, Proteasome subunit beta (Trypanosoma cruzi) (UniProt O96673).
T3 sequence (whole entry): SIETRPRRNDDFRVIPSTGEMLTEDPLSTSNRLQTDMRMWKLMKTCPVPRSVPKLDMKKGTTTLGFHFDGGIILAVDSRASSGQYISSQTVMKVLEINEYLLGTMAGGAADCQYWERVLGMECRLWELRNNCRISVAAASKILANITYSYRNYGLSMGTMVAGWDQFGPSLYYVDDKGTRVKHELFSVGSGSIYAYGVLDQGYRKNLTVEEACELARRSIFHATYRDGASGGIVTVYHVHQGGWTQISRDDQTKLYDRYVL
In words: Trypanosoma cruzi proteasome chymotrypsin-like activity (TcProtChymo) assay. Note: in the data most compounds retested in dose-response had high values. The assay is classed as functional. Particulars: 9.37 µM.

The next assay is filed under the species Homo sapiens. Briefly: To identify inhibition of the IFN signalling (Jak-Stat) pathway via expression of an eGFP reporter gene under the control of an IFN-stimulated response element (ISRE) containing MxA promoter. The assay is classed as functional. Particulars: 30 µM. In general terms: In a reporter assay the amount or activity of a reporter protein is the signal.

The target in assay [7] is T4, Tyrosyl-tRNA synthetase, putative (Trypanosoma cruzi (strain CL Brener)) (UniProt Q4DSP6).
T4 sequence (whole entry): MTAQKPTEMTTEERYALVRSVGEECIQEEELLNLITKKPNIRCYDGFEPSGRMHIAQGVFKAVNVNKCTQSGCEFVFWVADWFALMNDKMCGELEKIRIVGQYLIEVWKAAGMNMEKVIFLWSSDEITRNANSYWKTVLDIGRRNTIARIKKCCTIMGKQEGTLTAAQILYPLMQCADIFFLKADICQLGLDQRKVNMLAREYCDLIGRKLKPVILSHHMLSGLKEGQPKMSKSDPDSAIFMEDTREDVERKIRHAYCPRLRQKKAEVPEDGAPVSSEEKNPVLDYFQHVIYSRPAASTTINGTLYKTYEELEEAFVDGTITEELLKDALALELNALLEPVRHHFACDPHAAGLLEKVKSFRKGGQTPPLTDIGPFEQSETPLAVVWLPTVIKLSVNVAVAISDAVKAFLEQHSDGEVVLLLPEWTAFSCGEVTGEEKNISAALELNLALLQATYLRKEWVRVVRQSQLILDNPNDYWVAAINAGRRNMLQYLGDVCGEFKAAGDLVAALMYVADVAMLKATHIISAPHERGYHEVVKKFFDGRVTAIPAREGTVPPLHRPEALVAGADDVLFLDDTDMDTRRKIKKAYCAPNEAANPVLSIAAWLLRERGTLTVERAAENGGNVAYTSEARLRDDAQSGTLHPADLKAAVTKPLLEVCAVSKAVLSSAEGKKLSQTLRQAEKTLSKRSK
Briefly: Trypanosoma cruzi tyrosyl tRNA synthetase (TcYRS) _High Tyrosine SOP. Note: in the data most compounds retested in dose-response had high values. Format: functional. Particulars: 30 µM.

Assay [8] has as its target T4, Tyrosyl-tRNA synthetase, putative (Trypanosoma cruzi (strain CL Brener)). Briefly: Trypanosoma cruzi tyrosyl tRNA synthetase (TcYRS) SOP. The assay is classed as functional. As to conditions: 30 µM.
Assay [9] concerns the target Chromo domain-containing protein 1 (Saccharomyces cerevisiae (strain ATCC 204508 / S288c) (Baker's yeast)) (UniProt P32657). Briefly: ScCHD-1 Enzyme Inhibition Assay. Note: in the data most compounds retested in dose-response had high values. Particulars: 30 µM. Format: functional.

From ChEMBL document CHEMBL3988442, “University of Dundee, Small-Polar-MMV Screening Library” (2021) come the findings set out here.

For some assays here: Entries with a potency or affinity are not part of this list.

Chain of Chromo domain-containing protein 1 (Saccharomyces cerevisiae (strain ATCC 204508 / S288c) (Baker's yeast)) (P32657 whole entry, the tested form may be a part): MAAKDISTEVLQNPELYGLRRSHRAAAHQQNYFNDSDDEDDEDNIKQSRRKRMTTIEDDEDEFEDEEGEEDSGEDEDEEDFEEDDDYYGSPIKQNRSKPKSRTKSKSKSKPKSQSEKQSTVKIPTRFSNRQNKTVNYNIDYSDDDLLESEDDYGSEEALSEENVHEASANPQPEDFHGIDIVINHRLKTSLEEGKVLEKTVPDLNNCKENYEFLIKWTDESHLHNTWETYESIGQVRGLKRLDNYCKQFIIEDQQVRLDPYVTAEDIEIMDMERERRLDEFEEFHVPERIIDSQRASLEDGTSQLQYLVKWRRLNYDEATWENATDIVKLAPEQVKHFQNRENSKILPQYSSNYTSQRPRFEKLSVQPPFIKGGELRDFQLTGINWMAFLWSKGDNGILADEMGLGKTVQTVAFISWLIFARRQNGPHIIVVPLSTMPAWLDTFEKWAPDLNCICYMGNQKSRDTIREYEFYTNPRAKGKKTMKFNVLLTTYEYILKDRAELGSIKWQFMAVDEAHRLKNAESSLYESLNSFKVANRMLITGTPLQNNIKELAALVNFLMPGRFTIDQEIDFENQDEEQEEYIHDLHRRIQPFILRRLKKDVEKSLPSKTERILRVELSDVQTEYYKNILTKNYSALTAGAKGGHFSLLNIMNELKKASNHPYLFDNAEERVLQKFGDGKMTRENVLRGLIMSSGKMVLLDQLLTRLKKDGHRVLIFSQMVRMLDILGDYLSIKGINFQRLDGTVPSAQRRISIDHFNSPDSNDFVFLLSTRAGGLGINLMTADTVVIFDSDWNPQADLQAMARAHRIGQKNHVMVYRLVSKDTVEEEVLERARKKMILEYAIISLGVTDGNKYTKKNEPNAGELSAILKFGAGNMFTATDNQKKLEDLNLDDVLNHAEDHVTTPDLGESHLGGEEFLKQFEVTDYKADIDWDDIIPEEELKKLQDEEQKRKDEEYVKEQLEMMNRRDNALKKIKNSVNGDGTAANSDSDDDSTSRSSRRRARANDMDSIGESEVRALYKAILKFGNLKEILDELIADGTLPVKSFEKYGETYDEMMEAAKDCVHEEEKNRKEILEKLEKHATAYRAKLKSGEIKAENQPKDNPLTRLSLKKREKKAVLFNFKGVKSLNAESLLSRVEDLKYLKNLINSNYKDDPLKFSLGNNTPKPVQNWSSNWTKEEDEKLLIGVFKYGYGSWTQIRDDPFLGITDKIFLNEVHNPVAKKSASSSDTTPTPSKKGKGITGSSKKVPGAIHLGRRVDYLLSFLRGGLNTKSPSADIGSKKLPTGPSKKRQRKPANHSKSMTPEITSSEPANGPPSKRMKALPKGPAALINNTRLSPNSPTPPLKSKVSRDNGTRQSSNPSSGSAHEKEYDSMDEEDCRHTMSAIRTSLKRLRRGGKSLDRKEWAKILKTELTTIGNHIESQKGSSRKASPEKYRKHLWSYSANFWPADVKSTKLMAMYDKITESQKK
Chain of Protein translocase subunit SecA (Escherichia coli (strain K12)) (P10408 whole entry): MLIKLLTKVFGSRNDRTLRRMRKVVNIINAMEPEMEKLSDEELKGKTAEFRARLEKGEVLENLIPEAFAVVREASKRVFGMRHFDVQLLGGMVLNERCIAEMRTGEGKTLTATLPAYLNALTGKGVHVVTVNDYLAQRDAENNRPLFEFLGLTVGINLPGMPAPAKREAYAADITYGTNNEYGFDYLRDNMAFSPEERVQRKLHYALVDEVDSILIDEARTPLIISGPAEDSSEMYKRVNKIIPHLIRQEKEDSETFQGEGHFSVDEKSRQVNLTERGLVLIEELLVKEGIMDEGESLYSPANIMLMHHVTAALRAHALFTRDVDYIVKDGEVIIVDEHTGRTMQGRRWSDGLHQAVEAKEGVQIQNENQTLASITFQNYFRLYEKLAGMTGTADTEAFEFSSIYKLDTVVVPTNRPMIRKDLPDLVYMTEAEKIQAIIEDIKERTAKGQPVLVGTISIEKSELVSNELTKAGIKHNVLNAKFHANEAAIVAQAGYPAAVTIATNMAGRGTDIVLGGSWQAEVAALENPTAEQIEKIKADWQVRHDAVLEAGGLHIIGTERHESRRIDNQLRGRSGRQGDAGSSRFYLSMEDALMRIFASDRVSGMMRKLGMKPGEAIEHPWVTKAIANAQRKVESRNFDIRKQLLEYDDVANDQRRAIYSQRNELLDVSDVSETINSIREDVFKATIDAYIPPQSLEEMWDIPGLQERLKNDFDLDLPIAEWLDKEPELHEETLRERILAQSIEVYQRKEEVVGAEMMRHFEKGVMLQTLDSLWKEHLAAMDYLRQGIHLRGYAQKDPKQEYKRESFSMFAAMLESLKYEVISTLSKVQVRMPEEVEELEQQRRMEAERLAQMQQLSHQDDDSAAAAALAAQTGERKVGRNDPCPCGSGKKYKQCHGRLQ

Regarding `CC(NC(=O)CCCOc1ccccc1Cl)c1ccncc1` (stereo not given), the Percent Effect in assay [1] is -5.33%; in assay [2], 0%; in [3], 2.41%; in assay [4], 0.805%; with Trypanosoma cruzi, -8.42%; in assay [5] it was -2.27%. The Percent Effect in assay [6] is 6.39%; in the assay listed under Homo sapiens it was 27.7%; in [7], -2.15%; in assay [8], 2.5%; in [9], 110%.
For the molecule `Cc1nc(C)n(C2CCCN(C(=O)CCCn3ccnc3)C2)n1` (stereo not given), the Percent Effect is -8.21% in assay [1]; 0% in assay [2]; 0.109% in [3]; 0.244% in assay [4]; -3.91% with Trypanosoma cruzi; 2.92% in assay [5]. The Percent Effect in assay [6] was 10.4%; in the assay listed under Homo sapiens, 5.38%; in assay [7], 4.95%; in assay [8] it was 3.66%; in assay [9], -1.65%.
As to `Cc1cc(C(=O)N2CCCC(c3noc(C)n3)C2)[nH]n1` (stereo not given), the Percent Effect in [1] was -10.3%; in assay [2], 15.2%; in assay [3], -4.15%; in assay [4] it was 16.6%; in the assay with Trypanosoma cruzi, 10.3%; in assay [5] it was -3.04%. Besides, the Percent Effect in assay [6] is -2.21%; in the assay filed under Homo sapiens it was 12.9%; in [7] it was 8.37%; in assay [8], 21.5%; in assay [9], -9.72%.
On to `CC(C)N1CCC(Cc2cnc(-c3cccc(C(=O)O)c3)cn2)C1` (stereo not given), for which the Percent Effect in assay [1] is -3.78%; in assay [2], 1.35%; in assay [3], 12.1%; in [4], 1.95%; in the assay on Trypanosoma cruzi, 1.19%; in assay [5] it was 1.62%. Also, the Percent Effect in [6] is -3.59%; in the assay listed under Homo sapiens, 7.71%; in assay [7], 0%; in [8], 9.09%; in [9], 5.67%.
`Cc1ccc(S(=O)(=O)N2C[C@H]3C[C@H](NC(=O)c4ccnn4C)[C@H]3C2)cc1`: the Percent Effect is -1.89% in assay [1]; -6.76% in [2]; 9.6% in assay [3]; 1.27% in [4]; -0.988% in the assay on Trypanosoma cruzi; -3.02% in assay [5]. The Percent Effect in [6] was -3.28%; in the assay filed under Homo sapiens, 84.1%; in [7], 2.15%; in assay [8], 3.9%; in assay [9], 14%.
For `CC(C)n1cc(C(=O)N2Cc3ccccc3OC3(CCOCC3)C2)cn1`, the Percent Effect in assay [1] was -4.16%; in assay [2], 9.46%; in [3] it was 5.88%; in [4] it was -5.24%; in the assay on Trypanosoma cruzi, -8.1%; in assay [5] it was -9.05%. Further, the Percent Effect in assay [6] is 14.5%; in the assay listed under Homo sapiens it was 28.1%; in assay [7], -3.23%; in assay [8], -1.3%; in assay [9] it was -13.3%.
For `CC(=O)Nc1cc(C(=O)N2CCOCC2c2ccc(C)o2)ccc1F` (stereo not given), the Percent Effect in assay [1] is -3.55%; in assay [2] it was 2.67%; in assay [3], -3.55%; in assay [4], -1.06%; with Trypanosoma cruzi, -2.43%; in assay [5], -1.04%. For the same molecule, the Percent Effect in [6] is 4.18%; in the assay listed under Homo sapiens, -20.8%; in assay [7], 0.546%; in [8], 3.7%; in [9], 1.78%.
For the molecule `CC1CN(C)c2ccccc2CN1C(=O)c1ccc[nH]1` (stereo not given), the Percent Effect in assay [1] was -4.68%; in assay [2], 5.48%; in assay [3] it was -8.65%; in assay [4], -2.78%; with Trypanosoma cruzi it was -0.196%; in assay [5] it was 0.455%. Moreover, the Percent Effect in [6] is 12.9%; in the assay listed under Homo sapiens it was 20.4%; in assay [7], 5.38%; in assay [8], 10%; in [9], -4.57%.
For the molecule `COc1cccc(F)c1C(=O)N1C[C@@H](CN(C)CCO)[C@@H](CO)C1`, the Percent Effect in assay [1] was -8.11%; in assay [2], 5.2%; in assay [3], -2.26%; in assay [4] it was 3.34%; with Trypanosoma cruzi it was -2.26%; in assay [5], -5.52%. Moreover, the Percent Effect in [6] is 2.16%; in the assay filed under Homo sapiens, -11%; in [7], 2.15%; in [8] it was 8.64%; in assay [9] it was -0.727%.
With `Cc1cnn(CC2CCCN2CCc2nc3ccccc3c(=O)[nH]2)c1` (stereo not given), the Percent Effect in assay [1] was -3.81%; in [2], 10.1%; in assay [3], -7.83%; in [4] it was 11.2%; with Trypanosoma cruzi, 6.89%; in [5], 4.56%. Also, the Percent Effect in assay [6] is -1.06%; in the assay listed under Homo sapiens, 15.8%; in assay [7], 3.45%; in assay [8], 16.5%; in assay [9] it was -5.27%.
